Results filed as inconclusive are left out. A call without a number means that no potency is given here. Activity calls are given as the source filed them. The call rests on the fitted dose curve; in most records, active means well fitted inhibition curve with a large enough effect; inconclusive means small, poorly fitted or top-dose-only effect; inactive means flat fitted curve, though single readings scatter.
Potency means the concentration at half of the fitted maximal effect.

This experiment concerns Zika virus NS2B-NS3 protease. The experiment can be described thus: Primary screen GU AMC qHTS for Zika virus inhibitors (AID 1347154). Further: nearly all actives have a fitted effect of over 70% in size. As to conditions: Zika NS2B-NS3 unlinked protease, AMC fluorogenic substrate; series mostly up to 54.1 µM. In outline: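 Fluorogenic AMC-substrate cleavage by noncovalent NS2B-NS3 protease complex (25 nM, pH 8.0 Tris buffer with Tween 20) followed for 15 minutes at room temperature (~20% conversion). Percent inhibition from ex340/em450 signal change, fitted by 4-parameter Hill equation.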
Consider `CC(=O)CCCCn1c(=O)c2c(ncn2C)n(C)c1=O`, for which the Potency result is “inactive”.
As to `CO[C@H]1C[C@@H]2CC[C@@H](C)[C@@](O)(O2)C(=O)C(=O)N2CCCC[C@@H]2C(=O)O[C@H]([C@H](C)C[C@@H]2CC[C@H](OCCO)[C@H](OC)C2)CC(=O)[C@H](C)C=C(C)[C@@H](O)[C@@H](OC)C(=O)[C@H](C)C[C@H](C)C=CC=CC=C1C`, the Potency entry was “inactive”.
To `CN(C)CCC(c1ccccc1)c1ccccn1` (configuration not stated) belongs “inactive”.
In the case of `CCCCCCCCCCCC1=C(O)C(=O)C=C(O)C1=O` it was “inactive”; in that of `CC(=O)O[C@]1(C(C)=O)CC[C@H]2[C@@H]3C=C(Cl)C4=CC(=O)[C@@H]5C[C@@H]5[C@]4(C)[C@H]3CC[C@@]21C`, “inactive”.
For the molecule `CC(=O)N[C@@H](CS)C(=O)O`, the Potency entry is “inactive”.
In the case of `NC(N)=Nc1nc(CSCC/C(N)=N/S(N)(=O)=O)cs1` it was “inactive”.
For the molecule `Cc1[nH]c(C=C2C(=O)Nc3ccc(S(=O)(=O)Cc4c(Cl)cccc4Cl)cc32)c(C)c1C(=O)N1CCC[C@H]1CN1CCCC1`, the Potency entry is “inactive”.
In the case of `COc1ccc2c(Oc3ccc(NC(=O)c4c(C)n(CC(C)(C)O)n(-c5ccccc5)c4=O)cc3F)ccnc2c1` it was “inactive”.
Regarding `COC(=O)[C@@H]1[C@H]2C[C@H]3c4[nH]c5ccccc5c4CCN3C[C@@H]2CC[C@@H]1O`, the Potency result is “inactive”.
To `CC[C@@H]1C=C(C)C[C@H](C)C[C@H](OC)[C@H]2O[C@@](O)(C(=O)C(=O)N3CCCC[C@@H]3C(=O)O[C@H](C(C)=C[C@@H]3CC[C@H](Cl)[C@H](OC)C3)[C@H](C)[C@@H](O)CC1=O)[C@H](C)C[C@H]2OC` belongs “inactive”; to `CC(C)NCC(O)COc1cccc2[nH]ccc12` (configuration not stated), “inactive”; to `CC(=O)c1ccc(S(=O)(=O)NC(=O)NC2CCCCC2)cc1`, “inactive”.
To `Clc1ccc(Cn2c(CN3CCCC3)nc3ccccc32)cc1` belongs “inactive”.
To `CNC1CCC(N(Cc2cccc(-c3ccncc3)c2)C(=O)c2sc3c(F)ccc(F)c3c2Cl)CC1` (configuration not stated) belongs “inactive”; to `CCN(CC)CCOC(=O)c1ccc(N)cc1`, “inactive”.
Take `CCCNC(=O)NS(=O)(=O)c1ccc(Cl)cc1`: the Potency entry is “inactive”.
To `O=C1NCC2(CCN(CCc3ccccc3)CC2)O1` belongs “inactive”; to `C[N+](C)(C)CCCCCC[N+](C)(C)C`, “inactive”; to `Cc1cccc(C)c1OCC(C)N` (configuration not stated), “inactive”.
Consider `Cc1nnc(C(C)C)n1C1C[C@H]2CC[C@@H](C1)N2CC[C@H](NC(=O)C1CCC(F)(F)CC1)c1ccccc1` (some centres not stated), for which the Potency result was “inactive”.
`O=C1NC(=O)C(c2ccccc2)(c2ccccc2)N1`: the Potency entry is “inactive”.
To `CCN1CCC[C@H]1CNC(=O)c1cc(S(N)(=O)=O)ccc1OC` belongs “inactive”.
Turning to `CO[C@H]1C[C@@H]2CC[C@@H](C)[C@@](O)(O2)C(=O)C(=O)N2CCCC[C@@H]2C(=O)O[C@H]([C@H](C)C[C@@H]2CC[C@H](OP(C)(C)=O)[C@H](OC)C2)CC(=O)[C@H](C)C=C(C)[C@@H](O)[C@@H](OC)C(=O)[C@H](C)C[C@H](C)C=CC=CC=C1C`, the Potency result is “inactive”.
In the case of `O=C(NCCN1CCOCC1)c1ccc(Cl)cc1` it was “inactive”.
To `COc1ccccc1N1CCN(CCCNc2cc(=O)n(C)c(=O)n2C)CC1` belongs “inactive”.
For `Cc1cc(OCCCc2c(C(=O)O)n(Cc3cccnc3)c3c(-c4c(COc5ccc(N6CCN([S+](C)(=O)[O-])CC6)cc5)nn(C)c4C)cccc23)cc(C)c1Cl`, the Potency is 21.5 µM (active).
Take `CN[C@@H](C)C(=O)N[C@H]1CN(C(=O)CC(C)C)CC[C@H]2CC[C@@H](C(=O)NC(c3ccccc3)c3ccccc3)N2C1=O`: the Potency entry was “inactive”.
To `CC=C(C)C(=O)O[C@H]1C(C)=C[C@]23C(=O)[C@@H](C=C(CO)[C@@H](O)[C@]12O)[C@H]1[C@@H](C[C@H]3C)C1(C)C` belongs “inactive”.
In the case of `CC(C)(C)c1ccc(C(O)CCCN2CCC(C(O)(c3ccccc3)c3ccccc3)CC2)cc1` (configuration not stated) it was “inactive”; in that of `CCCCC1C(=O)N(c2ccccc2)N(c2ccccc2)C1=O`, “inactive”; in that of `CCN(CC)CCNC(=O)c1ccc(N)cc1`, “inactive”.
